# Data from PubChem BioAssay (NCI).
# This is part of a sample that, as a whole, favours compounds with a hit. Of some 79,000 tested, about 15% had one in any assay. Unmarked numbers belong to inactive results. Activity calls are given as the source filed them. Rule as the data show it: active = growth inhibition above about 70%; inactive = the rest.
# Columns and labels:
# [1] = NCI Yeast Anticancer Drug Screen. Data for the rad50 strain (AID 155);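 also: 0% = growth of vehicle-only cultures of the same strain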; conditions: S. cerevisiae rad50 strain growth inhibition; at 50.0 µM; active compounds read high
# Outline: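 Compounds were tested on a yeast strain with an engineered DNA damage repair alteration; the reported value is growth inhibition normalised to vehicle treatment.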
# [2] = NCI Yeast Anticancer Drug Screen. Data for the mec2-1 strain (AID 157); conditions: S. cerevisiae mec2-1 strain, at 50.0 µM, active compounds read high
# Outline: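 Strain: mec2-1 (DNA repair/cell cycle alteration). Compound exposure, then growth measured; inhibition expressed relative to vehicle.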
# [3] = NCI Yeast Anticancer Drug Screen. Data for the sgs1 mgt1 strain (AID 161);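 also: 0% = growth of cultures given vehicle only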; conditions: S. cerevisiae sgs1 mgt1 strain, at 50.0 µM, active compounds read high
# Outline: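 Mutant yeast exposed to compound; growth scored against vehicle-only wells.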
# [4] = NCI Yeast Anticancer Drug Screen. Data for the cln2 rad14 strain (AID 165);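 also: 0% = growth equal to vehicle treated cultures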; conditions: S. cerevisiae cln2 rad14 strain, at 50.0 µM, active compounds read high
# Outline: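 Compounds are applied to the cln2 rad14 yeast strain, and growth is then compared with that of vehicle-treated cultures to give inhibition.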
# [5] = NCI Yeast Anticancer Drug Screen. Data for the bub3 strain (AID 167); conditions: S. cerevisiae bub3 mutant strain, at 50.0 µM, active compounds read high
# Outline: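 Growth of a checkpoint-deficient yeast mutant is measured after compound exposure. Values represent inhibition relative to vehicle.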
# [6] = NCI Yeast Anticancer Drug Screen. Data for the mlh1 rad18 strain (AID 175); conditions: S. cerevisiae mlh1 rad18 strain growth inhibition; at 50.0 µM; active compounds read high
# Outline: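 Read-out is yeast growth inhibition, calculated against vehicle-only controls. The compound was applied to a strain engineered with DNA damage repair alterations.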
Structure (SMILES),growth inhibition [1] [%],growth inhibition [2] [%],growth inhibition [3] [%],growth inhibition [4] [%],growth inhibition [5],growth inhibition [6] [%]
O=c1oc2ccccc2c(=O)n1O,65.8,10.3,10.1,9.4,30.1%,43.1
CCCCCCCC/C=C/CCCCCCCC(=O)N(CCOC(=O)C(C)(C)C)CCOC(=O)C(C)(C)C,37.5,9.5,25.6,24.2,-2.45%,39.2
O=C(O)C1CSC(c2ccccc2O)N1 (centres undefined),-17.6,-2.75,-4.6,-26.9,5.4%,-8.75
COc1cccc(NC(=S)Nn2c(C)nc3ccccc3c2=O)c1,-25.2,-14,-17.1,0.25,-11.3%,-28.6
COc1ccc(NC(=S)c2ccoc2C)cc1CC(=O)OC(C)C,17.4,18.4,48.5,13.2,37.9%,-18.7
O=S(=O)(O)c1ccc2cc(O)ccc2c1,35.7,14.6,13.8,14.5,20.8%,28.4
CSc1ccc(C(=O)c2ccc(SC)cc2)cc1,5.65,15.8,16.2,-12.8,-4.25%,-17.2
S=c1[nH]nc2nc3c4ccccc4c4ccccc4c3nn12,53.7,22.8,10.3,14.2,21.2%,25.7
COC1(OC)C2(Cl)CC(C(=O)O)C1(Cl)C(Cl)=C2Cl (centres undefined),7.55,3.85,19.6,-51.7,-1.35%,13.7
O=NN(CCCl)C(=O)NC1CCC(CC(=O)O)CC1 (centres undefined),19.1,6.1,-9.25,-8.7,2.9%,-6.85
O=C(/C=C/C=C/c1ccc2c(c1)OCO2)N1CCCCC1,-1.5,-26.4,12.1,-22.6,5.45%,-22.7
COc1ccccc1C1CCCCC1SCC(=O)O (centres undefined),19.4,11.7,2.05,9.35,6.75%,-18.4
O=S(=O)(Oc1ccc(Cl)cc1)c1ccc(Br)cc1,10.7,32.7,47.1,8.8,39.4%,25.3
O=C(O)c1ccc2c(c1)Cc1ccccc1-2,30.5,47.9,51.3,45.1,35.6%,42
COc1ccc(/C=C2\N=C(c3ccc([N+](=O)[O-])cc3)OC2=O)cc1,-2.7,-6,-8.35,-9.5,0.55%,18.4
C=CCOC(=O)CCCCC,5,-2.7,2.65,7.9,-3.65%,0.75
Cc1c(C)c2cc(Br)ccc2[nH]c1=O,18.9,-6.2,-10.2,6.45,6.7%,2.45
C[C@@]1(Cc2ccccc2)C(=O)N2[C@@H](CO)C(c3ccccc3)O[C@]2(C)c2ccccc21 (some centres undefined),-10.8,4.7,-14.7,-6.05,-8.8%,-29.3
N#CNS(=O)(=O)c1ccccc1,8.3,-5.6,22.6,14,12.2%,17.6
CCCCCCC(=O)CC(SCCS)c1ccc(Cl)c(Cl)c1 (centres undefined),4.65,16.2,-4.3,5.8,-1.4%,6.3

Structure (SMILES),growth inhibition [1] [%],growth inhibition [2] [%],growth inhibition [3] [%],growth inhibition [4] [%],growth inhibition [5],growth inhibition [6] [%]
COC1OC(CO)C(O)C(OC(C)=O)C1NC(=O)N(CCCl)N=O (centres undefined),-4.9,-13.4,-6.2,7.4,-7.65%,-8.75
CC1=CC(=O)N(n2c(-c3ccccc3)n[nH]c2=O)C1=O,-26.9,-12.9,-4.45,7.95,-13.2%,5.3
CN(C)C(=S)/N=c1\ssc(=S)n1Cc1ccccc1,-10.4,-24.9,-4.55,16.4,-17.9%,-86.5
CCCCCCCCCCCCCCCCCCCCCCCCC(O)C(=O)O (centres undefined) (tested in a mixture with another compound),-33,-31.4,-2.4,-23.2,7.7%,-0.45
CCCNCCC(=O)Nc1ccccc1C(=O)OCC,3.15,-18,0.2,-43.1,29.3%,-6.25
COc1cc(C)c(C#N)c(OC)n1,19.4,-7.8,9.9,12.9,20.2%,14.8
CCc1ccc2c(c1)C(C)(CC)CCC2C (centres undefined),-2.45,-6.5,-16.4,-43,-8.95%,8.7
O=C1CCCNc2c(Br)cc(Br)cc21,49.2,24.7,14.2,8.6,46.5%,14.8
CN=C(NC#N)NCc1ccccc1,7.05,7.35,-2.6,10.1,20.8%,8.45
O=C(c1ccncc1)c1c(Cc2ccccc2)ccc2ccccc12,-0.3,-0.65,-9.25,-4,5.45%,-1.35
O=C1CCCCCCCCCCC1Cc1cc(O)c(CC2CCCCCCCCCCC2=O)cc1O (centres undefined),-1.2,3,-5.95,-12.9,-5.8%,-12.8
O=C(O)COc1ccc(I)cc1I,23.3,-8.05,-4.85,-37.5,23.6%,19.2
O=C1CCC(=O)N1Cl,1.05,-1,-3.6,-13.3,-5.75%,-13.8
C(=N\OCCc1ccccc1)/c1ccccn1,-14.7,-33.1,-8.95,-25.3,9.7%,4
O=C(CCC(=O)OCCCl)OCCCl,-3.4,-18.9,-5.6,-7.75,9.05%,-7.45
CC(C(=O)O)n1c(=O)ssc1=O (centres undefined),1.95,3.05,1.3,-9.25,-8.7%,0
Cc1ccc2nc3c(C)cc(=O)cc-3sc2c1,41.1,34.6,36.5,44.9,74.5% (active),43.6
Cc1cc(Cl)ccc1NC(=O)C1C(=O)C(=O)N(c2ccc(Cl)cc2C)C1=O (centres undefined),7.4,-2.3,14.8,13.4,-18.2%,17.2
c1ccc2cc(N=Nc3cccc4ccccc34)ccc2c1,-10.5,-17.9,1.15,-19,1.1%,-7.75
